Assay results taken from the supplement of paper PMC6089552.
About 300 (9.4%) of roughly 3,200 compounds showed activity. The full list was thinned out, with actives kept by preference. Unmarked numbers belong to inactive results.

Test system: A673/TR/shEF
Assay: cell viability (LOESS-normalised, relative to median of negative controls) (log2 ratio); higher = more viable cells (less compound effect), active = hit call of the paper (over 3 MAD below the median)
Conditions: treatment time: 72 h
Procedure, shortened: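 For three days, A673/TR/shEF Ewing sarcoma cells in 384-well plates (1,500 per well) were treated with library compounds at two or more concentrations or with DMSO controls, after doxycycline had been added or withheld 24 h beforehand to induce EWS-FLI1 shRNA knockdown. Viability was read by CellTiter-Glo luminescence on an Envision reader. The data were LOESS-corrected per plate, divided by the median of negative controls and log2-transformed.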

[1] = 0.25 µM, library screen: screen1, EWS-FLI1 expression: high (no doxycycline)
[2] = 0.25 µM, library screen: screen1, EWS-FLI1 expression: low (doxycycline-induced shRNA knockdown)
[3] = 2.5 µM, library screen: screen1, EWS-FLI1 expression: high (no doxycycline)
[4] = 2.5 µM, library screen: screen1, EWS-FLI1 expression: low (doxycycline-induced shRNA knockdown)
[5] = 0.103 µM, library screen: screen3, EWS-FLI1 expression: high (no doxycycline)
[6] = 0.103 µM, library screen: screen3, EWS-FLI1 expression: low (doxycycline-induced shRNA knockdown)
[7] = 0.25 µM, library screen: screen2, EWS-FLI1 expression: high (no doxycycline)
[8] = 0.25 µM, library screen: screen2, EWS-FLI1 expression: low (doxycycline-induced shRNA knockdown)
[9] = 0.308 µM, library screen: screen3, EWS-FLI1 expression: high (no doxycycline)
[10] = 0.308 µM, library screen: screen3, EWS-FLI1 expression: low (doxycycline-induced shRNA knockdown)
[11] = 0.926 µM, library screen: screen3, EWS-FLI1 expression: high (no doxycycline)
[12] = 0.926 µM, library screen: screen3, EWS-FLI1 expression: low (doxycycline-induced shRNA knockdown)
[13] = 2.5 µM, library screen: screen2, EWS-FLI1 expression: high (no doxycycline)
[14] = 2.5 µM, library screen: screen2, EWS-FLI1 expression: low (doxycycline-induced shRNA knockdown)
[15] = 2.8 µM, library screen: screen3, EWS-FLI1 expression: high (no doxycycline)
[16] = 2.8 µM, library screen: screen3, EWS-FLI1 expression: low (doxycycline-induced shRNA knockdown)
[17] = 8.3 µM, library screen: screen3, EWS-FLI1 expression: high (no doxycycline)
[18] = 8.3 µM, library screen: screen3, EWS-FLI1 expression: low (doxycycline-induced shRNA knockdown)
[19] = 25 µM, library screen: screen3, EWS-FLI1 expression: high (no doxycycline)
[20] = 25 µM, library screen: screen3, EWS-FLI1 expression: low (doxycycline-induced shRNA knockdown)

SMILES: COC(=O)C1=C(C)NC2=C(C(=O)CCC2)C1c1coc2ccccc2c1=O (configuration not stated)
- cell viability (log2) [1]: 0.109
- cell viability (log2) [2]: 0.0579
- cell viability (log2) [3]: 0.125
- cell viability (log2) [4]: 0.0379

SMILES: CC(=O)O[C@@H]1CC2C(C)(C)[C@@H](O)CC[C@]2(C)C2CC[C@@]3(C)[C@H](c4ccoc4)OC(=O)[C@H]4O[C@]43[C@@]21C (some centres not stated)
- cell viability (log2) [1]: 0.0735
- cell viability (log2) [2]: 0.138
- cell viability (log2) [3]: 0.203
- cell viability (log2) [4]: 0.158

SMILES: CCOc1cc(/C=C2\SC(=S)N(CCS(=O)(=O)O)C2=O)ccc1O
- cell viability (log2) [1]: -0.00487
- cell viability (log2) [2]: 0.0852
- cell viability (log2) [3]: 0.0865
- cell viability (log2) [4]: 0.0812

SMILES: CN1CCN(c2nc3ccccn3c(=O)c2/C=C2\SC(=S)N(CCc3ccccc3)C2=O)CC1
- cell viability (log2) [1]: -0.00293
- cell viability (log2) [2]: 0.00861
- cell viability (log2) [3]: 0.0344
- cell viability (log2) [4]: 0.124

SMILES: C[C@H](CCC(=O)O)[C@H]1CC[C@H]2[C@@H]3CC[C@@H]4CCCC[C@]4(C)[C@H]3CC[C@]12C
- cell viability (log2) [1]: 0.0641
- cell viability (log2) [2]: -0.0159
- cell viability (log2) [3]: 0.109
- cell viability (log2) [4]: -0.0358

SMILES: C/C=C(/C)C(=O)O[C@H]1[C@H](OC(C)=O)[C@]2(CO)[C@H](O)C[C@]3(C)C(=CC[C@@H]4[C@@]5(C)CC[C@H](O[C@@H]6O[C@H](C(=O)O)[C@@H](O[C@@H]7O[C@H](CO)[C@@H](O)[C@H](O)[C@H]7O)[C@H](O)[C@H]6O[C@@H]6O[C@H](CO)[C@@H](O)[C@H](O)[C@H]6O)[C@](C)(CO)[C@@H]5CC[C@]43C)[C@@H]2CC1(C)C.C/C=C(\C)C(=O)O[C@H]1[C@H](OC(C)=O)[C@@]2(CO)C(CC1(C)C)C1=CCC3[C@@]4(C)CC[C@H](O[C@@H]5O[C@H](C(=O)O)[C@@H](O[C@@H]6O[C@H](CO)[C@@H](O)[C@H](O)[C@H]6O)[C@H](O)[C@H]5O[C@@H]5O[C@H](CO)[C@@H](O)[C@H](O)[C@H]5O)[C@](C)(CO)C4CC[C@@]3(C)[C@]1(C)C[C@H]2O
- cell viability (log2) [1]: 0.0112
- cell viability (log2) [2]: -0.0408
- cell viability (log2) [3]: 0.0934
- cell viability (log2) [4]: 0.0403

SMILES: CC[C@]1(O)C[C@H]2CN(CCc3c([nH]c4ccccc34)[C@@](C(=O)OC)(c3cc4c(cc3OC)N(C=O)[C@H]3[C@@](O)(C(=O)OC)[C@H](OC(C)=O)[C@]5(CC)C=CCN6CC[C@]43[C@@H]65)C2)C1
- cell viability (log2) [5]: -3.56 (active)
- cell viability (log2) [6]: -0.748 (active)
- cell viability (log2) [7]: -2.87 (active)
- cell viability (log2) [8]: -0.436 (active)
- cell viability (log2) [9]: -3.82 (active)
- cell viability (log2) [10]: -0.668 (active)
- cell viability (log2) [11]: -3.92 (active)
- cell viability (log2) [12]: -0.728 (active)
- cell viability (log2) [13]: -2.88 (active)
- cell viability (log2) [14]: -0.517 (active)
- cell viability (log2) [15]: -3.8 (active)
- cell viability (log2) [16]: -0.704 (active)
- cell viability (log2) [17]: -3.93 (active)
- cell viability (log2) [18]: -0.847 (active)
- cell viability (log2) [19]: -3.66 (active)
- cell viability (log2) [20]: -0.84 (active)

SMILES: CCC1(O)CC2CN(CCc3c([nH]c4ccccc34)[C@@](C(=O)OC)(c3cc4c(cc3OC)N(C)C3[C@]45CCN4CC=C[C@@](CC)([C@@H](OC(C)=O)[C@]3(O)C(=O)OC)[C@H]45)C2)C1 (some centres not stated)
- cell viability (log2) [7]: -3.54 (active)
- cell viability (log2) [8]: -0.483 (active)
- cell viability (log2) [13]: -3.67 (active)
- cell viability (log2) [14]: -0.537 (active)

SMILES: CCC1=C[C@@H]2CN(C1)Cc1c([nH]c3ccccc13)[C@@](C(=O)OC)(c1cc3c(cc1OC)N(C)[C@H]1[C@@](O)(C(=O)OC)[C@H](OC(C)=O)[C@]4(CC)C=CCN5CC[C@]31[C@@H]54)C2
- cell viability (log2) [5]: -4.31 (active)
- cell viability (log2) [6]: -1.05 (active)
- cell viability (log2) [9]: -3.96 (active)
- cell viability (log2) [10]: -1.11 (active)
- cell viability (log2) [11]: -4.31 (active)
- cell viability (log2) [12]: -0.811 (active)
- cell viability (log2) [15]: -4.31 (active)
- cell viability (log2) [16]: -0.798 (active)
- cell viability (log2) [17]: -3.91 (active)
- cell viability (log2) [18]: -0.769 (active)
- cell viability (log2) [19]: -3.44 (active)
- cell viability (log2) [20]: -0.836 (active)

SMILES: C=CCN1C(=O)C(=C2C(=O)N(C)c3ccccc32)SC1=S
- cell viability (log2) [1]: 0.145
- cell viability (log2) [2]: 0.0841
- cell viability (log2) [3]: 0.0806
- cell viability (log2) [4]: 0.0634

SMILES: CC1(C)C[C@H](O)[C@]23CC[C@@H](O)[C@@](C)(CC[C@@H]12)C3
- cell viability (log2) [1]: 0.155
- cell viability (log2) [2]: 0.054
- cell viability (log2) [3]: 0.181
- cell viability (log2) [4]: 0.0139

SMILES: C=CCNc1nc2ccccn2c(=O)c1/C=C1\SC(=S)N(CCc2ccccc2)C1=O
- cell viability (log2) [1]: 0.071
- cell viability (log2) [2]: 0.0307
- cell viability (log2) [3]: 0.121
- cell viability (log2) [4]: 0.134

SMILES: CCOC(=O)c1c[nH]c2c(Cl)c(Cl)ccc2c1=O
- cell viability (log2) [1]: 0.0772
- cell viability (log2) [2]: 0.122
- cell viability (log2) [3]: 0.11
- cell viability (log2) [4]: 0.176

SMILES: O=C(O)c1ccc(O)c2c1C(=O)c1cc(O)cc(O)c1C2=O
- cell viability (log2) [1]: 0.0473
- cell viability (log2) [2]: -0.0191
- cell viability (log2) [3]: 0.0745
- cell viability (log2) [4]: 0.0247

SMILES: COC(=O)Nc1ccc(-c2nc(N3CCOCC3)c3cnn(C4CCN(Cc5cccnc5)CC4)c3n2)cc1
- cell viability (log2) [5]: -0.0181
- cell viability (log2) [6]: 0.0282
- cell viability (log2) [9]: -0.00456
- cell viability (log2) [10]: -0.0439
- cell viability (log2) [11]: -0.169
- cell viability (log2) [12]: -0.0706
- cell viability (log2) [15]: -0.33 (active)
- cell viability (log2) [16]: -0.297 (active)
- cell viability (log2) [17]: -0.973 (active)
- cell viability (log2) [18]: -0.691 (active)
- cell viability (log2) [19]: -1.84 (active)
- cell viability (log2) [20]: -1.76 (active)

SMILES: COC(=O)Nc1ccc(-c2nc(N3CCOCC3)c3cnn(C4CCN(C(=O)OC)CC4)c3n2)cc1
- cell viability (log2) [5]: -0.0923
- cell viability (log2) [6]: 0.0164
- cell viability (log2) [9]: -0.0767
- cell viability (log2) [10]: -0.0949
- cell viability (log2) [11]: -0.134
- cell viability (log2) [12]: -0.0918
- cell viability (log2) [15]: -0.281 (active)
- cell viability (log2) [16]: -0.237 (active)
- cell viability (log2) [17]: -0.419 (active)
- cell viability (log2) [18]: -0.244 (active)
- cell viability (log2) [19]: -0.744 (active)
- cell viability (log2) [20]: -0.369 (active)

SMILES: COc1cc(CN2CCN(Cc3cccnc3)CC2)cc(OC)c1OC
- cell viability (log2) [1]: 0.0843
- cell viability (log2) [2]: 0.0394
- cell viability (log2) [3]: 0.126
- cell viability (log2) [4]: 0.144

SMILES: COc1cc(OC)c(OC)cc1CN1CCN(Cc2cccnc2)CC1
- cell viability (log2) [1]: 0.0812
- cell viability (log2) [2]: 0.0446
- cell viability (log2) [3]: 0.193
- cell viability (log2) [4]: 0.00403

SMILES: COc1cc(/C=C/C(=O)/C=C(O)/C=C/c2ccc(O)c(OC)c2)ccc1O
- cell viability (log2) [1]: 0.0822
- cell viability (log2) [2]: 0.0311
- cell viability (log2) [3]: 0.0603
- cell viability (log2) [4]: -0.0173
